The values below come from PubChem BioAssay.

Assay [1] can be described thus: optical density shifts of acrAB sulA E. coli – strain DRC41, OD650, 48 h, E. coli filamentation inducer project, primary screen (AID 1152).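 Further: E. coli MC1000 strain DRC41 lacking acrAB efflux pump and sulA.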 The note with it: higher = more signal, called active from +8 up or from −8 down.
Assay [2] is described as follows: probe aLefty1 binding on compound microarray – biochemical, small-molecule microarray, 635/667 nm fluorescence, primary screen (AID 1153).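 Further: score merges spot fluorescence with signal-to-noise ratio from the scanned slide images.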 The note with it: higher = more signal.
Assay [3] is described as follows: plasmodial surface anion channel blockers, osmotic lysis – cell-based, P. falciparum Indochina, OD700, 1 h, primary screen (AID 1154). The note with it: P. falciparum Indochina infected RBC osmotic lysis, higher = more signal, called active from +8 up or from −8 down.
Assay [4] is described as follows: plasmodial surface anion channel blockers, osmotic lysis – cell-based, P. falciparum Indochina, OD700, 2 h, primary screen (AID 1155).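 Further: lysis reports solute entry through the parasite surface anion channel PSAC.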 The note with it: P. falciparum Indochina infected erythrocytes, higher = more signal, called active from +8 up or from −8 down.
Assay [5] can be described thus: changes in parasitized red cell lysis, either direction – P. falciparum Indochina, OD700, 3 h, PSAC antagonist project, primary screen (AID 1156). To be noted: P. falciparum-infected erythrocytes, osmotic lysis, higher = more signal, called active from +8 up or from −8 down.
Assay [6] can be described thus: plasmodial surface anion channel blockers, osmotic lysis – cell-based, P. falciparum Indochina, OD700, 18 h, primary screen (AID 1157). To be noted: P. falciparum Indochina infected erythrocytes, osmotic lysis OD700, 18 h; higher = more signal, called active from +8 up or from −8 down.
Assay [7] can be described thus: S6 kinase pathway phospho-S6 level changes – cell-based, A549, cytoblot, luminescence, serum-stimulated, primary screen (AID 1158).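 Further: serum-stimulated A549 lung adenocarcinoma cells; signal is phosphorylated S6 detected by cytoblot immunostaining with HRP secondary.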 The note with it: 5 h, higher = more signal.
In assay [8] the target is NADPH oxidase 2 (Homo sapiens) (UniProt P04839). Nature of the assay: compounds shifting NOX2 Amplex Red fluorescence – cell-based, HEK293-NOX2, PMA-stimulated, NOX inhibitor project, primary screen (AID 1159). Further: test concentration not given here. The note with it: 45 min, higher = more signal, called active from +8 up or from −8 down.
NADPH oxidase 2 (Homo sapiens), sequence (P04839 whole entry, looked up): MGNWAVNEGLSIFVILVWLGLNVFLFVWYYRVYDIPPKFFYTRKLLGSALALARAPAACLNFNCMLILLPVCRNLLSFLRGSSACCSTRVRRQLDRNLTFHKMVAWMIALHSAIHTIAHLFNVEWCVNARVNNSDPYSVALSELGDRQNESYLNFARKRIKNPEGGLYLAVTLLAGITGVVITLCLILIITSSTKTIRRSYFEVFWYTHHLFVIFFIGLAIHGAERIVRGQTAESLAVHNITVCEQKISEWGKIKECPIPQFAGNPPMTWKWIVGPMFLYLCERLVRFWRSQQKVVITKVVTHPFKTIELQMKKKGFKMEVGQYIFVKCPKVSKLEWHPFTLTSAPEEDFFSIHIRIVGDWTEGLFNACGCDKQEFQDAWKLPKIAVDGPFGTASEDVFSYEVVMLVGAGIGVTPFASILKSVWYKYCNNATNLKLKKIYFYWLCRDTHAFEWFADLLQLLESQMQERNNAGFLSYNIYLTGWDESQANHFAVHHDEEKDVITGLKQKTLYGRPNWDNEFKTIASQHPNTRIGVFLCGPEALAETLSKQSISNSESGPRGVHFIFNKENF
Assay [9] has as its target NADPH oxidase 4 (Homo sapiens) (UniProt Q9NPH5). Nature of the assay: compounds shifting NOX4 Amplex Red fluorescence – cell-based, HEK293-NOX4, tetracycline-induced, NOX inhibitor project, primary screen (AID 1160). The note with it: HEK293-NOX4, Amplex Red H2O2 fluorescence, 45 min; higher = more signal, called active from +8 up or from −8 down.
The target in assay [10] is NADPH oxidase 5 (Homo sapiens) (UniProt Q96PH1). Nature of the assay: compounds shifting NOX5 Amplex Red fluorescence – cell-based, HEK293-NOX5, NOX inhibitor project, primary screen (AID 1161). The note with it: HEK293-NOX5, ionomycin, 45 min, higher = more signal.
NADPH oxidase 5 (Homo sapiens), sequence (Q96PH1 whole entry, looked up): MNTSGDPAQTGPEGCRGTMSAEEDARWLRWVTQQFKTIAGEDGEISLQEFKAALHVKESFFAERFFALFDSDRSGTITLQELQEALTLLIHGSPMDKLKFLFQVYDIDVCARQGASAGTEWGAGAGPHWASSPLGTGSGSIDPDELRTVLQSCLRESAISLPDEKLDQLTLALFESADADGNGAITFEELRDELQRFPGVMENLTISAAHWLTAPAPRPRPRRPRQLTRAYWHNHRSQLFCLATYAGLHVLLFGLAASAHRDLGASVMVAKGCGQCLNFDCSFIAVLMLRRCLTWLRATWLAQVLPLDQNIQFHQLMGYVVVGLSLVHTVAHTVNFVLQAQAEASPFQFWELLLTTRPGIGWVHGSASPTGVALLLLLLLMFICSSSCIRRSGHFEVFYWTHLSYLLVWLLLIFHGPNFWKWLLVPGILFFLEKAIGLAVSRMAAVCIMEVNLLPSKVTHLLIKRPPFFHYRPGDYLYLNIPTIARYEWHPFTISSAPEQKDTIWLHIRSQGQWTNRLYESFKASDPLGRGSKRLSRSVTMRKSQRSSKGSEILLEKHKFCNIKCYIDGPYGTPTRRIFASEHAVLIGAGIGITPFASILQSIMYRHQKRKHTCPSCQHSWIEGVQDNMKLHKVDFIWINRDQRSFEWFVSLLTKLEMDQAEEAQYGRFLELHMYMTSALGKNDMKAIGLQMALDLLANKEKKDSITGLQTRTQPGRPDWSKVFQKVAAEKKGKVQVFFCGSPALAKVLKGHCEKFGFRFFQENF

Active and inactive are the calls of the source.

NADPH oxidase 4 (Homo sapiens), sequence (Q9NPH5 whole entry, looked up): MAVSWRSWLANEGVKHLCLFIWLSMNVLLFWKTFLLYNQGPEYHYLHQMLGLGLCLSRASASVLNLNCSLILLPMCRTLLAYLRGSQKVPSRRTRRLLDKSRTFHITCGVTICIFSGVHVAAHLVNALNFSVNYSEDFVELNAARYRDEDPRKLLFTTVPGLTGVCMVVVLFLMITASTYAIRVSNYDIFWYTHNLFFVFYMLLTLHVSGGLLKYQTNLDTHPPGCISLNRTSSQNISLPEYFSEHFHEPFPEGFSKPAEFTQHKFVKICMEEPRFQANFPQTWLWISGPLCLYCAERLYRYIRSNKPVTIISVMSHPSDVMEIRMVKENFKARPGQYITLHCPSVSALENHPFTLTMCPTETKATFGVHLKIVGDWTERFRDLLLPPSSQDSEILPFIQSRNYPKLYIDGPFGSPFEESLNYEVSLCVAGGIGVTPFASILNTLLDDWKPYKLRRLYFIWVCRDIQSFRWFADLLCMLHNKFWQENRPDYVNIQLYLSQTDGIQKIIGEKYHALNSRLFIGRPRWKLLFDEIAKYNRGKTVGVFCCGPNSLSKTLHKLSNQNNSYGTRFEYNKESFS

As to `CN1C(=O)C2C=CC(C(O)c3ccccn3)N(N(c3ccccc3)c3ccccc3)C2C1=O` (stereo not given), the z-score in [1] was -1.06 (inactive); in [3], 1.5 (inactive); in assay [4], 1.14 (inactive); in assay [5], 0.303 (inactive); in assay [6] it was 1.05 (inactive); in assay [7] it was -0.618. Moreover, the z-score is -0.486 (inactive) in assay [8], -1.94 (inactive) in assay [9] and -2.33 in [10]. The compound also gave a composite z-score in assay [2] of 0.0774.
`C=C(C(=O)CC[C@@H](OC(C)=O)c1ccc(CO)o1)C(C)C`: the z-score in assay [1] is -0.167 (inactive); in assay [3], 1.21 (inactive); in [4] it was 0.0112 (inactive); in assay [5], 0.493 (inactive); in assay [6], -0.0113 (inactive); in assay [7], -0.0282. Moreover, the z-score in assay [8] was -0.354 (inactive); in assay [9], 0.261 (inactive); in [10], 0.483. In assay [2], this compound gave a composite z-score of -0.007.
For the compound `COC(=O)[C@@]1(Cc2ccc(OC)cc2)[C@H]2c3cc(C(=O)N(C)C)n(CCO)c3C[C@H]2CN1C(=O)c1ccccc1`, the z-score in [1] is -1.2 (inactive); in assay [3] it was 0.845 (inactive); in assay [4], 0.145 (inactive); in assay [5], 0.0732 (inactive); in assay [6], 0.446 (inactive); in [7], -0.775. Moreover, the z-score in assay [8] was 0.331 (inactive); in assay [9] it was -1.49 (inactive); in assay [10] it was -1.91. In assay [2], this compound gave a composite z-score of 0.564.
As for `COc1ccc([Si](C)(C)[C@H]2[C@H](CCn3cc([C@H](O)c4ccccc4)nn3)O[C@@]3(C(=O)N(Cc4ccc(N5C(=O)c6cccc7cccc5c67)cc4)c4ccccc43)[C@@H]2C)cc1`, the z-score in assay [1] was 0.0759 (inactive); in assay [3], 1.97 (inactive); in assay [4], 0.485 (inactive); in assay [5], 0.0591 (inactive); in [6] it was 0.646 (inactive); in assay [7], 0.243. The z-score in assay [8] was 0.892 (inactive); in assay [9], 0.925 (inactive); in assay [10], 2.01. In [2], this compound came in with a composite z-score of 0.0091.
`C=CCN1Cc2ccccc2[C@H]2OC(c3ccc(OCCCO)cc3)=N[C@@]2(CC=C)C1=O`: the z-score in [1] was 0.831 (inactive); in assay [3] it was 29.9 (active); in assay [4], 25.7 (active); in assay [5], 1.97 (inactive); in assay [6] it was 6.4 (inactive); in assay [7], 0.0524. For the same compound, the z-score was -1.66 (inactive) in assay [8], 0.367 (inactive) in assay [9] and 0.034 in assay [10]. The compound also registered a composite z-score in assay [2] of 0.692.
For the compound `COCCOC(=O)N1C(=O)[C@@]2(c3ccccc31)[C@H](C(=O)N1CCN(c3ncccn3)CC1)[C@H]1C(=O)O[C@H](c3ccccc3)[C@H](c3ccccc3)N1[C@@H]2c1ccc(O)cc1`, the z-score in assay [1] is 0.81 (inactive); in assay [3], 1.78 (inactive); in assay [4], 0.672 (inactive); in [5], 0.481 (inactive); in [6], 0.261 (inactive); in [7], 0.0481. In addition, the z-score in assay [8] is 1.25 (inactive); in assay [9], -0.0154 (inactive); in [10], 2.19. In addition, the composite z-score in assay [2] was 0.0661.
On to `COCCOC(=O)N1C(=O)[C@@]2(c3cc(C#CCNC(N)=O)ccc31)[C@H](C(=O)N1CCc3cc(OC)c(OC)cc3C1)[C@H]1C(=O)O[C@H](c3ccccc3)[C@H](c3ccccc3)N1[C@@H]2c1ccccc1OCCO`, for which the z-score in [1] was 1.83 (inactive); in assay [3] it was 3.14 (inactive); in assay [4], 0.178 (inactive); in assay [5], 0.435 (inactive); in assay [6] it was -0.244 (inactive); in assay [7], 1.81. Moreover, the z-score in assay [8] is 1.58 (inactive); in assay [9], 1.09 (inactive); in assay [10] it was -0.672. Further, the composite z-score in assay [2] stood at 0.479.
Regarding `O=C1NC(=O)C2C1C=CC(C(O)c1ccco1)N2Nc1ccccn1` (stereo not given), the z-score in assay [1] is -1.23 (inactive); in assay [3], -0.379 (inactive); in assay [4] it was 0.74 (inactive); in assay [5], -0.314 (inactive); in [6] it was 0.581 (inactive); in assay [7], -1.19. Besides, the z-score in [8] is -1.35 (inactive); in [9] it was -2.89 (inactive); in [10] it was -1.78. In [2], this compound yielded a composite z-score of -0.145.
As for `O=C1C2C=CC(C(O)c3ccc(Br)cc3)N(Nc3ccccc3F)C2C(=O)N1c1ccccc1` (stereo not given), the z-score in assay [1] was 0.894 (inactive); in [3], 3.67 (inactive); in [4], -0.0291 (inactive); in assay [5], -0.834 (inactive); in [6], -1.01 (inactive); in assay [7], 0.79. The z-score in assay [8] was -1.35 (inactive); in assay [9] it was -2.56 (inactive); in assay [10], -0.774. This compound gave a composite z-score in assay [2] of -0.192.
Take `O=C1c2ccccc2[C@](Cc2ccccc2I)(C(=O)NCC(F)(F)F)[C@H](c2ccc(CO)cc2)N1C1CCCCC1`: the z-score in assay [1] is 1.25 (inactive); in [3], 7.04 (inactive); in [4], 0.605 (inactive); in [5], 2 (inactive); in assay [6], 0.0361 (inactive); in assay [7], 0.175. Further, the z-score in assay [8] is -2.92 (inactive); in assay [9], 0.179 (inactive); in assay [10], 1.69. In assay [2], this compound yielded a composite z-score of 0.0686.
Regarding `C=CCC(OC(C)=O)[C@@H]1[C@@H](N(Cc2cccc3ccccc23)C(=O)c2cccc3ccccc23)c2cc(OCCCO)ccc2N1C(=O)c1ccc(-c2ccccc2)cc1` (stereo not given in full), the z-score is -0.929 (inactive) in assay [1]; -0.17 (inactive) in [3]; 0.526 (inactive) in [4]; 0.0426 (inactive) in assay [5]; 0.361 (inactive) in assay [6]; 0.684 in assay [7]. Also, the figures for the z-score in assay [8], in [9] and in assay [10] were -0.677 (inactive), 0.104 (inactive) and -2.47, respectively. The composite z-score in assay [2] is -0.106.
Regarding `Cc1ccc(S[C@]2(C(=O)NCCCN(C)C)CC(=O)N(C3CCCCC3)[C@@H]2c2ccc(CO)cc2)cc1`, the z-score in assay [1] is 0.344 (inactive); in assay [3], 4.64 (inactive); in [4], 0.695 (inactive); in assay [5] it was 2.17 (inactive); in assay [6], 0.819 (inactive); in assay [7] it was -0.358. The z-score in assay [8] is -2.24 (inactive); in [9] it was -2.06 (inactive); in assay [10] it was -1.4. Moreover, in [2], the composite z-score amounted to 0.199.
For the compound `COCCOC(=O)N1C(=O)[C@@]2(c3cc(C#CCCO)ccc31)[C@H](C(=O)Nc1nc3ccccc3s1)[C@H]1C(=O)O[C@H](c3ccccc3)[C@H](c3ccccc3)N1[C@@H]2c1ccccc1OCCO`, the z-score is -0.348 (inactive) in assay [1]; 5.19 (inactive) in assay [3]; 1.86 (inactive) in [4]; 0.286 (inactive) in assay [5]; 1.36 (inactive) in [6]; -0.331 in assay [7]. Besides, the z-score in assay [8] is 1.89 (inactive); in assay [9] it was -0.9 (inactive); in assay [10] it was 0.501. The compound also returned a composite z-score in assay [2] of 1.28.
